Screens as filed in PubChem.
IEC-6 tox-1: IEC-6 cytotoxicity, counter-screen for KLF5 inhibitors; inhibition, % at 5 µM; luminescence viability; AID 1825; hit rate 0.78% among 290,000; in the data active = inhibition above about 22%
Ba/F3 V617F tox: loss of viability in JAK2V617F-driven Ba/F3 cells | Ba/F3 EpoR-JAK2V617F viability, ATP luminescence | inhibition, % at 5.6 µM | hit rate 1.1% among 220,000 | AID 1446;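 active = inhibition above the campaign mean plus 3 SD over all tested compounds, cut at about 24% in these data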;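 note: cytokine-independent growth of Ba/F3 cells driven by EpoR plus mutant JAK2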
APP transl inh: APP translation inhibition; SH-SY5Y APP 5'UTR-luciferase reporter, luminescence; inhibition, % at 2 µM; hit rate 0.82% among 190,000;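 active = inhibition above a set limit, derived from the sample mean plus 3 SD, cut at about 45% in these data; inconclusive = one replicate passes the limit while the other fails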
aSyn UTR inh: 5' untranslated region of α-synuclein, MLPCN primary screen; alpha-synuclein 5'UTR reporter, inhibitor activity; inhibition, % (tested at 7.5 µM); hit rate 0.82% among 300,000; in the data active = inhibition above about 60%; inconclusive = no clear call, values can overlap the other calls;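 note: H4 neuroglioblastoma cells stably carrying SNCA 5'UTR luciferase fusion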
BaF3 parental: reduces parental Ba/F3 cell viability, JAK2V617F counter-screen. CellTiter-Glo ATP luminescence. hit rate 1.1% among 220,000. inhibition, % at 5.6 µM. AID 1486;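 active = inhibition above a per-campaign cutoff, the mean inhibition of all tested compounds plus 3 SD, cut at about 27% in these data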
KLF5 inhibitor: inhibitors of KLF5 expression. DLD-1 KLF5 promoter-luciferase reporter, luminescence. inhibition, % at 5 µM. hit rate 0.23% among 290,000;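 active = inhibition above a per-plate limit of that plate's mean compound inhibition plus 3 SD, cut at about 60% in these data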;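 note: higher means less KLF5 promoter-driven luciferase light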
KLF5 inh confirm: KLF5 inhibition, confirmation assay. shares compounds with KLF5 inhibitor. DLD-1 KLF5 promoter firefly luciferase reporter, luminescence. inhibition, % at 4 µM. hit rate 79% among 610. AID 1834;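 active = inhibition above a set limit taken from the earlier primary screen, cut at about 63% in these data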
IEC-6 tox-2: counter-screen for KLF5 inhibitors: cytotoxicity in rat IEC-6 cells. shares compounds with KLF5 inhibitor. IEC-6 rat intestinal cells, viability luminescence. inhibition, % at 4 µM. hit rate 56% among 610; in the data active = inhibition above about 23%;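 note: cells exposed to compounds for 48 hours before viability read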
Numbers stand for hits; 0 = inactive; ? = inconclusive; - = not tested or not shown. A selection: hits, their analogues and other compounds. The true share with any hit is near 2.2%.

SMILES	IEC-6 tox-1	Ba/F3 V617F tox	APP transl inh	aSyn UTR inh	BaF3 parental	KLF5 inhibitor	KLF5 inh confirm	IEC-6 tox-2
CN1/C(=C/C=N/n2cnnc2)C(C)(C)c2ccccc21	0	0	0	0	0	0	-	-
Cc1c(C)c2ccc(OCC(=O)Nc3ccccn3)c(C)c2oc1=O	0	-	-	109.5	-	91.3	0	0
COc1cccc2c1-c1c(O)cccc1C2=O	0	-	-	0	-	0	-	-
O=C(CN1C(=O)c2ccccc2S1(=O)=O)c1ccc2c(c1)OCCO2	0	0	-	111.2	0	90.8	96.9	0
C/C(=N\NC(=O)c1cc(C2CC2)nc2ccccc12)c1ccc(C)s1	0	0	0	0	0	0	-	-
O=C(NCCSCc1ccco1)c1ccc(=O)[nH]c1	0	-	-	0	-	0	-	-
CCCn1c(=S)[nH]c2cc(C(=O)N(CCO)Cc3ccccc3)ccc2c1=O	0	-	-	0	-	0	-	-
O=[N+]([O-])c1ccc(O)c(/C=N/Nc2ccc(Cl)nn2)c1	0	0	0	100.1	0	67.0	76.2	37.9
CCCCCCCC[n+]1cccc2c3ccccc3ccc21	44.7	99.9	0	0	85.0	81.9	92.7	43.4
Cc1ccc2nc(-c3ccccc3)cn2c1	0	0	0	120.4	0	84.2	76.6	23.2
Cc1ccc2c(c1)N(C)/C(=C/c1cccc[n+]1CCO)S2	0	-	-	0	-	0	-	-
CC(C)C1C(C#N)=C(N)Oc2n[nH]c(-c3cccs3)c21 (configuration not stated)	0	0	0	0	0	0	-	-
Cc1ccc(-c2nc(-c3ccccn3)no2)cc1Cl	0	0	0	103.8	0	69.8	89.0	0
CCn1c(=O)c2ccccc2n2c(SCC(=O)N3CCc4ccccc4C3)nnc12	0	0	0	0	0	0	-	-
O=C(O)c1ccc(N/N=C/c2c(F)cccc2Cl)cc1	0	-	-	0	-	65.6	0	0
CCOc1cccc(/C=N/NC(=O)c2ccc3c(c2)OCCO3)c1O	0	-	-	0	-	65.0	93.4	0
O=C(Nc1nc2cc3c(cc2s1)OCCO3)C1=COCCO1	0	0	-	99.0	0	95.6	92.4	0
Cn1c(N)c(S(=O)(=O)N2CCN(c3ccccc3Cl)CC2)c(=O)n(C)c1=O	0	-	-	0	-	0	-	-
CC1(c2ccc3ccccc3c2)NC(=O)N(CC(=O)N2CCN(c3ccccc3O)CC2)C1=O (configuration not stated)	0	-	-	0	-	0	-	-
O=C(O)c1cccc(N/N=C/c2ccc(OC(F)(F)F)cc2)c1	0	-	-	64.3	-	71.2	67.1	0
Cc1c(C(c2ccc(F)cc2)c2c(C)n(C)n(-c3ccccc3)c2=O)c(=O)n(-c2ccccc2)n1C	0	-	-	0	-	0	-	-
CN1CCN(CCCNC(=O)c2ccc(/C=C3\Oc4ccccc4N(Cc4ccccc4F)C3=O)cc2)CC1	0	-	-	0	-	0	-	-
COc1ccc(-n2ncc3c(N4CCCCC4)ncnc32)cc1	0	0	0	101.2	0	65.3	88.3	0
O=C1CCc2cc(NS(=O)(=O)c3cc(F)ccc3F)cc3c2N1CC3	-	-	-	0	-	-	-	-
CC(=O)NNC(=S)Nc1cc(S(=O)(=O)N(C)C)ccc1C	0	0	0	0	0	0	-	-
SMILES	IEC-6 tox-1	Ba/F3 V617F tox	APP transl inh	aSyn UTR inh	BaF3 parental	KLF5 inhibitor	KLF5 inh confirm	IEC-6 tox-2
Clc1ccccc1/C=C/c1nc(-c2ccccn2)no1	0	0	-	104.5	0	72.3	73.0	0
CCN(CC(=O)NCc1cccs1)S(=O)(=O)c1ccc(F)c(F)c1F	-	-	-	0	-	-	-	-
Cc1ccc(Sc2c(CO)c(-c3ccccc3)nn2C)cc1	85.7	79.8	95.0	0	82.4	72.2	84.2	56.3
NS(=O)(=O)c1ccc(NC(=O)COc2ccc(Cl)cc2)cc1	0	-	-	0	-	0	-	-
Cc1ccc(C(=O)Nc2cnc3ccccc3c2)cc1	0	0	0	103.5	0	96.9	104.6	0
CC1CCN(c2ccc(-c3cccc(NC(=O)C(F)(F)F)c3)nn2)CC1	0	-	-	102.8	-	83.7	88.1	22.8
COc1ccc(NC(=O)C(=O)NCC(=O)Nc2cc(OC)ccc2OC)cc1	0	-	-	0	-	0	-	-
O=c1oc2ccccc2c(Nc2cccc3ccccc23)c1[N+](=O)[O-]	0	0	0	0	0	0	-	-
COc1ccc(C(=O)Nc2nc3ccccc3[nH]2)cc1	0	-	-	70.7	-	65.4	0	0
Cc1ccc(-n2c(-c3ccc(Br)cc3)c[n+]3c2CCc2ccc4cccnc4c2-3)cc1	56.5	97.0	0	85.9	91.3	68.6	111.5	50.4
O=C(O)CC(CC(=O)Nc1ccc(-n2ccc(C(F)(F)F)n2)cc1)c1ccccc1 (configuration not stated)	0	0	-	0	0	0	-	-
O=C(Nc1cccnc1)c1cccs1	0	45.7	0	0	87.5	72.2	69.7	0
Oc1[nH]c2ccccc2c1N=NC(=S)N1CCOCC1	48.4	54.5	-	0	58.8	67.6	88.8	48.3
CC(=O)Nc1ccc(NC(=O)CSCc2ccccc2Cl)cc1	-	-	-	0	-	-	-	-
CSc1ncc(C(=O)Nc2cc(C)ccc2C)c(C)n1	0	-	-	0	-	0	-	-
c1ccc(-c2ccc(-c3nc(-c4ccccn4)no3)cc2)cc1	0	0	46.1	147.2	0	83.6	104.4	0
COc1ccc(C(=O)N/N=C/c2cc(Br)ccc2O)cc1OC	0	0	-	0	0	68.2	91.8	0
COC(=O)C1=C(CN2CCCc3ccccc32)NC(=O)NC1c1ccc(F)cc1 (configuration not stated)	0	0	0	79.2	0	84.5	72.3	0
CCOc1ccc(/C=C(/NC(=O)c2ccc(Cl)cc2)C(=O)O)cc1OCC	0	0	-	0	0	0	-	-
Cc1cc(O)ccc1N1C(=O)c2cccc3cc([N+](=O)[O-])cc(c23)C1=O	0	0	0	0	0	0	-	-
O=C(CN1C(=O)c2ccccc2S1(=O)=O)c1ccc(Cl)cc1Cl	0	-	-	77.7	-	83.7	83.3	0
NS(=O)(=O)c1ccc(CCNC(=O)c2ccccc2Cc2ccccc2)cc1	0	-	-	0	-	0	-	-
Cc1nn(C(C)(C)C)c(C)c1/C=N/OC(=O)Nc1ccc(Cl)cc1	0	0	-	94.2	0	97.6	105.4	0
O=C1C(=O)N(c2nccs2)C(c2ccccc2)/C1=C(\O)c1ccc2c(c1)OCCO2 (configuration not stated)	0	-	-	0	-	73.7	0	0
COc1cc(OC)cc(N(C(=O)CNC(=O)c2ccco2)C(C(=O)NCC2CCCO2)c2ccccc2)c1 (configuration not stated)	0	-	-	0	-	65.4	0	0
SMILES	IEC-6 tox-1	Ba/F3 V617F tox	APP transl inh	aSyn UTR inh	BaF3 parental	KLF5 inhibitor	KLF5 inh confirm	IEC-6 tox-2
COc1ccccc1C(=O)NCC(=O)OCC(=O)c1cccc2ccccc12	-	-	-	0	-	-	-	-
CC(C)(C)c1ccc(/C=N/Nc2ccc(C(=O)O)cc2)cc1	24.2	0	0	0	0	66.0	94.4	34.0
CCCN(Cc1cc2cc(OC)ccc2[nH]c1=O)C(=O)c1ccncc1	0	0	0	0	0	0	-	-
CCOc1cc(S(=O)(=O)n2ccnc2)ccc1Br	0	0	0	0	0	0	-	-
CC(C)C(=O)N1CCN(c2ccc(NC(=O)c3ccc(Br)o3)cc2)CC1	0	0	0	0	0	0	-	-
CCNC(=O)N1CCCC(C(=O)c2ccc(C(F)(F)F)cc2)C1 (configuration not stated)	0	-	-	0	-	0	-	-
